Results on 13 molecules are retold here after PubChem BioAssay (EPA / NIEHS).

Experiment [1] in a line: CCTE_Mundy_HCI_Cortical_NOG_BPCount: CCTE's Neurite Outgrowth Assay in rat cortical cells for Branch Point Count, Mundy Lab (AID 2284237).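 As to AC50: branch points counted about two days after chemical exposure.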 A digest of the protocol:
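Measured 50.33 h after dosing, this morphology endpoint uses rat primary cortical cultures labelled for betaIII-tubulin. Branch points are quantified by high-content imaging, with DMSO as negative control and baseline.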

The nature of experiment [2]: CCTE_Mundy_HCI_hNP1_Casp3_7: CCTE's Caspase-Glo 3/7 Assay in human neuroprogenitor cells for Apoptosis, Mundy Lab (AID 2284240). A digest of the protocol: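 Neuroepithelial-lineage stem cells from WA09 embryonic cells were treated with chemicals after 40–44 h of culture. Twenty-four hours later, caspase-3/7 activation was detected luminescently after a 30 min room-temperature reagent step, with DMSO as baseline.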

Experiment [3] in a line: CCTE_Mundy_HCI_hNP1_CellTiter: CCTE's Cell Titer-Glo 2 Assay in human neuroprogenitor cells for Viability, Mundy Lab (AID 2284241; active = hit-call score of the fitted dose curve at least 0.9, where 1 is the maximum). Summed up: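 Measures ATP content in human neural progenitors derived from WA09 embryonic cells. Read-out at 26.5 hours after dosing, with DMSO serving as the negative control and baseline.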
Experiment [4] in a line: CCTE_Mundy_HCI_Cortical_Synap_Neur_Matur_NeuronCount: CCTE's Synaptogenesis and Neurite Maturation Assay in rat cortical cells for Neuron Count, Mundy Lab (AID 2284242; active = hit-call score of the fitted dose curve at least 0.9, where 1 is the maximum;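 as to AC50: hits reduce neuron count versus DMSO baseline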). Summed up:
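Measured at DIV 12: fluorescently labelled neurons (Hoechst nuclei, MAP2) in rat primary cortical cultures, counted by high-content imaging. AraC suppressed glia from DIV 5; DMSO served as negative control.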

Experiment [5] is described as follows: IUF_NPC2c_oligodendrocyte_migration_120hr: Leibniz Research Institute for Environmental Medicine (IUF) 120-hour Neural Progenitor Cell Migration Assay for Oligodendrocyte Migration (NPC2c) (AID 2284297).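 Also: O4-positive oligodendrocyte migration distance divided by radial glia migration distance.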 A digest of the protocol: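 Exposure runs 5 days from differentiation onset at 37C, seven concentrations plus solvent control, DMSO at most 0.1%, applied to primary hNPC spheres on laminin. After fixation, O4 immunostaining gives oligodendrocyte distance from the sphere core, relative to radial glia migration.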

A short description of experiment [6]: IUF_NPC2a_radial_glia_migration_120hr: Leibniz Research Institute for Environmental Medicine (IUF) 120-hour Neural Progenitor Cell Migration Assay for Radial Glia Migration (NPC2a) (AID 2284298). Summed up: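 Migration distance in um, sphere core edge to migration-area edge, derived by nuclei-density algorithm from Hoechst images after 120 h compound exposure. Primary hNPC spheres differentiated on poly-D-lysine/laminin in N2 medium, 37C; medium half-replaced day 3.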

Experiment [7] is described as follows: IUF_NPC2a_radial_glia_migration_72hr: Leibniz Research Institute for Environmental Medicine (IUF) 72-hour Neural Progenitor Cell Migration Assay for Radial Glia Migration (NPC2a) (AID 2284299). Summed up:
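Spheres of human primary neural progenitors migrate on poly-D-lysine/laminin under compound exposure at 37C, 5% CO2. The 72 h radial glia migration distance comes from brightfield images, measured manually.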

Read-out in experiment [8]: Collagen I, COL1A1 (gene 1277)
Description: BSK_MyoF_CollagenI: BioMAP Diversity Plus: MyoF Assay for Collagen I Biomarker Activity (AID 2284238). The note with it: primary human lung fibroblasts. Summed up: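 Collagen I levels measured by ELISA on human lung fibroblast cultures 24 h post-dosing, with curve fitting in the positive direction relative to DMSO; SRB staining of parallel wells marked cytotoxicity.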

Read-out in experiment [9]: Collagen III, COL3A1 (gene 1281)
Description: BSK_MyoF_CollagenIII: BioMAP Diversity Plus: MyoF Assay for Collagen III Biomarker Activity (AID 2284239). The note with it: primary human lung fibroblasts. A digest of the protocol:
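Collagen III biomarker quantified by ELISA in human lung fibroblast cultures 24 h after dosing. Activity fitted in the positive direction against DMSO as baseline.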

Read-out in experiment [10]: Interleukin 17F (IL17F), IL17F (gene 112744)
Description: BSK_BT_xIL17F: BioMAP Diversity Plus: BT Assay for Interleukin 17F (IL17F) Biomarker Activity (AID 2284243). The note with it: primary human B cells with PBMC. A digest of the protocol: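 Human B cells co-cultured with PBMC; secreted IL-17F quantified by LumineX xMAP 24 hours after chemical dosing. Activity fitted in the positive direction against DMSO negative control as baseline.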

Read-out in experiment [11]: Actin alpha 1 (ACTA1), ACTA1 (gene 58)
As to the kind of experiment: BSK_MyoF_ACTA1: BioMAP Diversity Plus: MyoF Assay for Actin alpha 1 (ACTA1) Biomarker Activity (AID 2284244). The following applies: primary human lung fibroblasts. A digest of the protocol:
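MyoF fibroblast system (human lung); a-SMA quantified via ELISA at 24 h; DMSO-normalised, gain-of-signal endpoint.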

Read-out in experiment [12]: Interleukin 2 (IL2), IL2 (gene 3558)
Description: BSK_BT_xIL2: BioMAP Diversity Plus: BT Assay for Interleukin 2 (IL2) Biomarker Activity (AID 2284245). The note with it: primary human B cells with PBMC. Summed up:
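Co-cultures of primary human B cells and PBMC are treated with chemical and sampled at 24 h. IL-2 secretion is quantified by Luminex xMAP, with DMSO-treated wells as baseline.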

Read-out in experiment [13]: Basic fibroblast growth factor (bFGF), FGF2 (gene 2247)
As to the kind of experiment: BSK_MyoF_bFGF: BioMAP Diversity Plus: MyoF Assay for Basic fibroblast growth factor (bFGF) Biomarker Activity (AID 2284246). The following applies: primary human lung fibroblasts. A digest of the protocol: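 Fibroblasts from human lung, 24 h dosing. bFGF by ELISA; gain of signal over DMSO.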

Read-out in experiment [14]: Collagen IV, COL4A1 (gene 1282)
As to the kind of experiment: BSK_MyoF_CollagenIV: BioMAP Diversity Plus: MyoF Assay for Collagen IV Biomarker Activity (AID 2284247). The note with it: primary human lung fibroblasts. Summed up:
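Lung fibroblasts (human primary) treated with chemicals were assayed after 24 h for Collagen IV using an ELISA, with DMSO serving as negative control and baseline for a positive-direction fit.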

Read-out in experiment [15]: Plasminogen activator inhibitor-1 (PAI1), SERPINE1 (gene 5054)
As to the kind of experiment: BSK_MyoF_PAI1: BioMAP Diversity Plus: MyoF Assay for Plasminogen activator inhibitor-1 (PAI1) Biomarker Activity (AID 2284256).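 As to outcome: PAI-1 protein level measured by ELISA in fibroblast cultures; PAI-1 read 24 h after compound addition.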 The following applies: primary human lung fibroblasts. Summed up:
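Human lung fibroblasts (MyoF system) were exposed to test chemicals for 24 h, then PAI-1 was quantified by ELISA. Activity was fitted in the positive (signal-gain) direction relative to DMSO vehicle as baseline.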

Read-out in experiment [16]: Interleukin-8 (IL8), CXCL8 (gene 3576)
Description: BSK_MyoF_IL8: BioMAP Diversity Plus: MyoF Assay for Interleukin-8 (IL8) Biomarker Activity (AID 2284261). The note with it: primary human lung fibroblasts. A digest of the protocol:
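IL-8 quantified by ELISA after 24 h compound exposure of primary human lung fibroblasts. SRB staining of parallel cultures flagged cytotoxicity; DMSO served as baseline.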

Read-out in experiment [17]: Decorin, DCN (gene 1634)
Description: BSK_MyoF_Decorin: BioMAP Diversity Plus: MyoF Assay for Decorin Biomarker Activity (AID 2284265). The following applies: primary human lung fibroblasts. A digest of the protocol:
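Decorin protein was quantified by ELISA 24 h after chemical addition to primary human lung fibroblasts and analysed as increase over DMSO. Cytotoxicity was tracked in parallel cultures by SRB total-protein staining read at 560 nm.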

Experiment [18] is described as follows: BSK_MyoF_SRB: Viability Assessment in the BioMAP Diversity Plus: MyoF Assay (AID 2284267).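 Also: total protein by SRB absorbance in parallel cultures as cytotoxicity measure; cells assessed 24 h after compound addition.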 The note with it: primary human lung fibroblasts. Summed up: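 In this viability endpoint, fibroblasts from human lung are treated for 24 h, TCA-fixed, SRB-stained (0.1%) and read at 560 nm. Gain of signal relative to DMSO defines activity.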
Read-out in experiment [19]: Matrix Metallopeptidase 1 (MMP1), MMP1 (gene 4312)
Description: BSK_MyoF_MMP1: BioMAP Diversity Plus: MyoF Assay for Matrix Metallopeptidase 1 (MMP1) Biomarker Activity (AID 2284268). The note with it: primary human lung fibroblasts. A digest of the protocol:
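Human lung fibroblasts (MyoF system) exposed to chemical for 24 h in 96-well format; MMP1 biomarker quantified by ELISA, with activity fitted in the positive direction relative to DMSO baseline.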

Read-out in experiment [20]: TIMP metallopeptidase inhibitor 1 (TIMP1), TIMP1 (gene 7076)
As to the kind of experiment: BSK_MyoF_TIMP1: BioMAP Diversity Plus: MyoF Assay for TIMP metallopeptidase inhibitor 1 (TIMP1) Biomarker Activity (AID 2284269). The following applies: primary human lung fibroblasts. Summed up: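 ELISA read-out of TIMP-1 from primary human lung fibroblast cultures 24 h after compound dosing; gain of signal relative to DMSO vehicle baseline defines activity.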

Structures are written as SMILES. Results filed as inconclusive are left out. Calls of active or inactive are those of the source. The calls were made as follows, unless noted: active = hit-call score of the fitted dose curve at least 0.9, where 1 is the maximum; inactive = score below 0.9.

In the case of `C#CCOC(=O)[C@@H](C)Oc1ccc(Oc2ncc(Cl)cc2F)cc1`, the outcome in [1], in experiment [2], in experiment [3], in [4], in experiment [5] and in experiment [6] was inactive. In experiment [7], the molecule was classed as inactive.

On to `COCCO`, for which the outcome in [8], in experiment [9], in experiment [10], in experiment [11], in experiment [12] and in experiment [13] was inactive. Further, the outcome in [14], in experiment [15], in experiment [16], in [17], in experiment [18] and in [19] was inactive. For the same molecule, in [20], the result was inactive.

Turning to `CCCN(CCC)C(=O)SCC`, the call in experiment [2], in [3], in experiment [5], in experiment [6] and in experiment [7] was inactive.

In the case of `O=C(O)c1ccccc1`, the call in [1], in [2], in experiment [3], in experiment [5], in experiment [6] and in experiment [7] was inactive.

Consider `CC(C)(c1ccc(O)cc1)c1ccc(O)cc1`, for which the molecule was classed as inactive in experiment [4], in experiment [5], in experiment [6] and in [7].

Take `CCN(CC)C(=O)c1cccc(C)c1`: the molecule was classed as inactive in experiment [1], in experiment [2], in experiment [3], in experiment [4], in experiment [5] and in [6]. The result in experiment [7] was inactive.

With `S=C(S)NCCNC(=S)S.[Mn+2].[S-]C([S-])=NCCN=C([S-])[S-].[Zn+2]`, the result in [1], in experiment [2], in experiment [5], in [6] and in experiment [7] was inactive.

In general, AC50 refers to the concentration at which the activity in the assay is half-maximal. `CC1(C)C(C=C(Cl)Cl)C1C(=O)OCc1cccc(Oc2ccccc2)c1` (centres undefined): the AC50 is 84.5 µM (active) in [1] and 5.69 µM (active) in [4]. In addition, the molecule was classed as inactive in experiment [2] and in experiment [3].

Take `Cc1nn(C)c(Oc2ccccc2)c1C=NOCc1ccc(C(=O)OC(C)(C)C)cc1`: the AC50 in experiment [1] is 0.014 µM (active); in [2], 8.5 µM (active); in experiment [4] it was 0.00225 µM (active); in [5], 12.5 µM (active); in experiment [6], 5.23 µM (active); in experiment [7], 2.48 µM (active).

Regarding `S=C([S-])NCCNC(=S)[S-].[Mn+2]`, the outcome in experiment [2], in experiment [4], in experiment [5], in [6] and in experiment [7] was inactive.

In the case of `CCC(C)OC(=O)N1CCCCC1CCO` (centres undefined), the outcome in experiment [8], in [9], in experiment [10], in experiment [11], in experiment [12] and in experiment [13] was inactive. The outcome in experiment [14], in experiment [15], in experiment [16], in [17], in [18] and in experiment [19] was inactive. In addition, the outcome in experiment [20] was inactive.

Turning to `N#CSCSc1nc2ccccc2s1`, the half-maximal activity concentration (AC50) was 5.73 µM (active) in experiment [8]; 5.71 µM (active) in experiment [9]; 4.93 µM (active) in experiment [10]; 4.21 µM (active) in [11]; 5.16 µM (active) in experiment [12]; 10.6 µM (active) in experiment [13]. In addition, the half-maximal activity concentration (AC50) in experiment [14] is 6.4 µM (active); in experiment [15], 7.79 µM (active); in experiment [16], 11.2 µM (active); in experiment [17] it was 5.27 µM (active); in [18] it was 5.55 µM (active); in [19], 3.63 µM (active). In addition, the AC50 in experiment [20] is 11.4 µM (active).

`CSC(=O)c1cccc2nnsc12`: the result in experiment [1], in experiment [2], in experiment [3], in experiment [5], in experiment [6] and in experiment [7] was inactive.
